# Measured values: article PMC11062922 (Nature Chemical Biology, 2023)
# Like-named read-outs stand apart in the source and are kept apart here.
# Tested on: PLK4
# Details: read-out: apparent Kd, n = 1
substance,measurement,setting,value
Lestaurtinib,potency estimated from few doses,"compound concentrations:100 nM and 1000 nM (sheet 'Lestaurtinib' of Supplementary Table 1),run:Lestaurtinib_02422_R1,Plate:MR006",56.6 nM
same,potency estimated from few doses,"compound concentrations:100 nM and 1000 nM (sheet 'Lestaurtinib' of Supplementary Table 1),run:Lestaurtinib_02422_R3,Plate:MR006",60.8 nM
same,potency estimated from few doses,"compound concentrations:100 nM and 1000 nM (sheet 'Lestaurtinib' of Supplementary Table 1),run:Lestaurtinib_02437_R1,Plate:MR007",58.1 nM
same,potency estimated from few doses,"compound concentrations:100 nM and 1000 nM (sheet 'Lestaurtinib' of Supplementary Table 1),run:Lestaurtinib_02437_R2,Plate:MR007",61.6 nM
same,potency estimated from few doses,"compound concentrations:100 nM and 1000 nM (sheet 'Lestaurtinib' of Supplementary Table 1),run:Lestaurtinib_02437_R3,Plate:MR007",41 nM
same,potency estimated from few doses,"compound concentrations:100 nM and 1000 nM (sheet 'Lestaurtinib' of Supplementary Table 1),run:Lestaurtinib_02438_R2,Plate:MR008",70.6 nM
same,potency estimated from few doses,"compound concentrations:100 nM and 1000 nM (sheet 'Lestaurtinib' of Supplementary Table 1),run:Lestaurtinib_02438_R3,Plate:MR008",67.9 nM
same,potency estimated from few doses,"compound concentrations:100 nM and 1000 nM (sheet 'Lestaurtinib' of Supplementary Table 1),run:Lestaurtinib_02443_R1,Plate:MR009",70.3 nM
same,potency estimated from few doses,"compound concentrations:100 nM and 1000 nM (sheet 'Lestaurtinib' of Supplementary Table 1),run:Lestaurtinib_02443_R2,Plate:MR009",81 nM
same,potency estimated from few doses,"compound concentrations:100 nM and 1000 nM (sheet 'Lestaurtinib' of Supplementary Table 1),run:Lestaurtinib_02443_R3,Plate:MR009",62.6 nM
same,potency estimated from few doses,"compound concentrations:100 nM and 1000 nM (sheet 'Lestaurtinib' of Supplementary Table 1),run:Lestaurtinib_02473_R3,Plate:MR010",43.1 nM
same,potency estimated from few doses,"compound concentrations:100 nM and 1000 nM (sheet 'Lestaurtinib' of Supplementary Table 1),run:Lestaurtinib_02482_R2,Plate:MR011",113 nM
same,potency estimated from few doses,"compound concentrations:100 nM and 1000 nM (sheet 'Lestaurtinib' of Supplementary Table 1),run:Lestaurtinib_02487_R1,Plate:MR012",79.1 nM
same,potency estimated from few doses,"compound concentrations:100 nM and 1000 nM (sheet 'Lestaurtinib' of Supplementary Table 1),run:Lestaurtinib_02487_R3,Plate:MR012",83.9 nM
same,potency estimated from few doses,"compound concentrations:100 nM and 1000 nM (sheet 'Lestaurtinib' of Supplementary Table 1),run:Lestaurtinib_02496_R1,Plate:MR013",78.2 nM
same,potency estimated from few doses,"compound concentrations:100 nM and 1000 nM (sheet 'Lestaurtinib' of Supplementary Table 1),run:Lestaurtinib_02496_R2,Plate:MR013",94.1 nM
same,potency estimated from few doses,"compound concentrations:100 nM and 1000 nM (sheet 'Lestaurtinib' of Supplementary Table 1),run:Lestaurtinib_02496_R3,Plate:MR013",53.6 nM
same,potency estimated from few doses,"compound concentrations:100 nM and 1000 nM (sheet 'Lestaurtinib' of Supplementary Table 1),run:Lestaurtinib_02566_R2,Plate:MR014",56 nM
same,potency estimated from few doses,"compound concentrations:100 nM and 1000 nM (sheet 'Lestaurtinib' of Supplementary Table 1),run:Lestaurtinib_02566_R3,Plate:MR014",92.7 nM
same,potency estimated from few doses,"compound concentrations:100 nM and 1000 nM (sheet 'Lestaurtinib' of Supplementary Table 1),run:Lestaurtinib_02572_R1,Plate:MR015",50.1 nM
same,potency estimated from few doses,"compound concentrations:100 nM and 1000 nM (sheet 'Lestaurtinib' of Supplementary Table 1),run:Lestaurtinib_02572_R2,Plate:MR015",77.6 nM
same,potency estimated from few doses,"compound concentrations:100 nM and 1000 nM (sheet 'Lestaurtinib' of Supplementary Table 1),run:Lestaurtinib_02577_R1,Plate:MR016",55.9 nM
same,potency estimated from few doses,"compound concentrations:100 nM and 1000 nM (sheet 'Lestaurtinib' of Supplementary Table 1),run:Lestaurtinib_02577_R3,Plate:MR016",35.1 nM
same,potency estimated from few doses,"compound concentrations:100 nM and 1000 nM (sheet 'Lestaurtinib' of Supplementary Table 1),run:Lestaurtinib_02584_R1,Plate:MR017",56.6 nM
same,potency estimated from few doses,"compound concentrations:100 nM and 1000 nM (sheet 'Lestaurtinib' of Supplementary Table 1),run:Lestaurtinib_02584_R2,Plate:MR017",79.8 nM
same,potency estimated from few doses,"compound concentrations:100 nM and 1000 nM (sheet 'Lestaurtinib' of Supplementary Table 1),run:Lestaurtinib_02584_R3,Plate:MR017",76.3 nM
same,potency estimated from few doses,"compound concentrations:100 nM and 1000 nM (sheet 'Lestaurtinib' of Supplementary Table 1),run:Lestaurtinib_02601_R3,Plate:MR018",59.1 nM
same,potency estimated from few doses,"compound concentrations:100 nM and 1000 nM (sheet 'Lestaurtinib' of Supplementary Table 1),run:Lestaurtinib_02606_R2,Plate:MR019",68.7 nM
same,potency estimated from few doses,"compound concentrations:100 nM and 1000 nM (sheet 'Lestaurtinib' of Supplementary Table 1),run:Lestaurtinib_02606_R3,Plate:MR019",58 nM
same,potency estimated from few doses,"compound concentrations:100 nM and 1000 nM (sheet 'Lestaurtinib' of Supplementary Table 1),run:Lestaurtinib_02624_R1,Plate:MR020",169 nM
same,potency estimated from few doses,"compound concentrations:100 nM and 1000 nM (sheet 'Lestaurtinib' of Supplementary Table 1),run:Lestaurtinib_02624_R3,Plate:MR020",47.2 nM
same,potency estimated from few doses,"compound concentrations:100 nM and 1000 nM (sheet 'Lestaurtinib' of Supplementary Table 1),run:Lestaurtinib_02724_R1,Plate:MR021",70.6 nM
same,potency estimated from few doses,"compound concentrations:100 nM and 1000 nM (sheet 'Lestaurtinib' of Supplementary Table 1),run:Lestaurtinib_02724_R2,Plate:MR021",57.7 nM
same,potency estimated from few doses,"compound concentrations:100 nM and 1000 nM (sheet 'Lestaurtinib' of Supplementary Table 1),run:Lestaurtinib_02724_R3,Plate:MR021",86.8 nM
same,potency estimated from few doses,"compound concentrations:100 nM and 1000 nM (sheet 'Lestaurtinib' of Supplementary Table 1),run:Lestaurtinib_02741_R1,Plate:MR023",235 nM
same,potency estimated from few doses,"compound concentrations:100 nM and 1000 nM (sheet 'Lestaurtinib' of Supplementary Table 1),run:Lestaurtinib_02741_R2,Plate:MR023",213 nM
same,potency estimated from few doses,"compound concentrations:100 nM and 1000 nM (sheet 'Lestaurtinib' of Supplementary Table 1),run:Lestaurtinib_02741_R3,Plate:MR023",215 nM
same,potency estimated from few doses,"compound concentrations:100 nM and 1000 nM (sheet 'Lestaurtinib' of Supplementary Table 1),run:Lestaurtinib_02748_R2,Plate:MR024",80.7 nM
same,potency estimated from few doses,"compound concentrations:100 nM and 1000 nM (sheet 'Lestaurtinib' of Supplementary Table 1),run:Lestaurtinib_02752_R1,Plate:MR025",93.7 nM
same,potency estimated from few doses,"compound concentrations:100 nM and 1000 nM (sheet 'Lestaurtinib' of Supplementary Table 1),run:Lestaurtinib_02752_R2,Plate:MR025",68.6 nM
same,potency estimated from few doses,"compound concentrations:100 nM and 1000 nM (sheet 'Lestaurtinib' of Supplementary Table 1),run:Lestaurtinib_02765_R1,Plate:MR026",165 nM
same,potency estimated from few doses,"compound concentrations:100 nM and 1000 nM (sheet 'Lestaurtinib' of Supplementary Table 1),run:Lestaurtinib_02766_R1,Plate:MR027",56.5 nM
